TR-FRET SRC-2 ct = TR-FRET signal artefacts, primary screen, artefact control for PPARgamma SRC-2 agonist project, biochemical; TR-FRET artefact counter-screen; stronger effect = higher value; TR-FRET ratio at 8 µM; 200,000 compounds, 0.4% hits; AID 1049, 2008; in the data active means TR-FRET ratio above about 2000
PPARg SRC-1 ag = PPARgamma agonists recruiting SRC-1 coactivator, primary screen, biochemical; Peroxisome proliferator-activated receptor gamma (Homo sapiens), P37231; PPARgamma-SRC-1 coactivator recruitment biochemical assay; activation, % at 8 µM; 200,000 compounds, 0.41% hits; in the data active means activation above about 19%
PPARg SRC3 recr = PPARgamma agonists recruiting SRC-3 coactivator, primary screen, biochemical. AID 731, 2007. Peroxisome proliferator-activated receptor gamma (Homo sapiens), P37231. activation, % at 8 µM. biochemical PPARgamma/SRC-3 coactivator recruitment assay. 200,000 compounds, 0.26% hits; in the data active means activation above about 23%
PPARg SRC-2 ag = agonists of PPARg-SRC-2 recruitment, primary screen, biochemical, HTS. PPARgamma LBD-SRC-2 recruitment. activation, % at 8 µM. 200,000 compounds, 0.34% hits. AID 1032, 2008
SRC1 TRFRET art = TR-FRET detection interference compounds, primary screen, artefact control for PPARgamma SRC-1 recruitment agonists, biochemical, TR-FRET emission ratio; 99,000 compounds, 0.34% hits; AID 1051, 2008; TR-FRET detection artefact counter-screen; stronger effect = higher value; TR-FRET ratio at 8 µM; in the data active means TR-FRET ratio above about 2300
SRC3 TRFRET art = TR-FRET detection interference compounds, artefact control for PPARgamma SRC-3 recruitment agonists, biochemical, TR-FRET ratio; TR-FRET artefact counter-screen, PPARgamma/SRC-3 format; stronger effect = higher value; TR-FRET ratio at 8 µM; 99,000 compounds, 0.39% hits; AID 1048, 2008; in the data active means TR-FRET ratio above about 2000
PPARg SRC2 ag = agonists of PPARgamma SRC-2 coactivator recruitment, confirmation, biochemical, HTS; biochemical SRC-2 recruitment by PPARgamma; AID 1297, 2008; 790 compounds, 52% hits; shares compounds with PPARg SRC3 recr; activation, % at 8 µM
PPARg SRC1 ag = PPARgamma agonists recruiting SRC-1 coactivator, confirmation, biochemical; activation, % at 8 µM; 790 compounds, 43% hits; AID 1300, 2008; PPARgamma–SRC-1 coactivator recruitment biochemical assay; shares compounds with PPARg SRC3 recr; in the data active means activation above about 20%
PPARg SRC3 ag = PPARgamma-driven SRC-3 coactivator recruitment agonists, confirmation, biochemical. 790 compounds, 29% hits. biochemical PPARgamma-SRC-3 coactivator recruitment, agonist mode. shares compounds with PPARg SRC3 recr. AID 1301, 2008. activation, % at 8 µM; in the data active means activation above about 24%
Target sequence (P37231 whole entry, looked up): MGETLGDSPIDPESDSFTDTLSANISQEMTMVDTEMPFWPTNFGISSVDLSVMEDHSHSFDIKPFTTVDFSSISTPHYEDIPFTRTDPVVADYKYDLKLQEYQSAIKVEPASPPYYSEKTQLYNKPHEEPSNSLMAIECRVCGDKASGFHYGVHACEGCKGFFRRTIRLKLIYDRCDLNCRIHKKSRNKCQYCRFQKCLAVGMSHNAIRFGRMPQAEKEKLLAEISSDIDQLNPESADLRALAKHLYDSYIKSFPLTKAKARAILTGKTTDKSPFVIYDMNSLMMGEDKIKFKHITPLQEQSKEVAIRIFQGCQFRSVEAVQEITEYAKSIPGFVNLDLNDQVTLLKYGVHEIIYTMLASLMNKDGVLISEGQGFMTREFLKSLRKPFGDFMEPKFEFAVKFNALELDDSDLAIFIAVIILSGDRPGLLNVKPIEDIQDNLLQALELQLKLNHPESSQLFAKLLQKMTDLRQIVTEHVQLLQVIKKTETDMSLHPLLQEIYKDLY
Target sequence (Q9Y6Q9 whole entry, looked up): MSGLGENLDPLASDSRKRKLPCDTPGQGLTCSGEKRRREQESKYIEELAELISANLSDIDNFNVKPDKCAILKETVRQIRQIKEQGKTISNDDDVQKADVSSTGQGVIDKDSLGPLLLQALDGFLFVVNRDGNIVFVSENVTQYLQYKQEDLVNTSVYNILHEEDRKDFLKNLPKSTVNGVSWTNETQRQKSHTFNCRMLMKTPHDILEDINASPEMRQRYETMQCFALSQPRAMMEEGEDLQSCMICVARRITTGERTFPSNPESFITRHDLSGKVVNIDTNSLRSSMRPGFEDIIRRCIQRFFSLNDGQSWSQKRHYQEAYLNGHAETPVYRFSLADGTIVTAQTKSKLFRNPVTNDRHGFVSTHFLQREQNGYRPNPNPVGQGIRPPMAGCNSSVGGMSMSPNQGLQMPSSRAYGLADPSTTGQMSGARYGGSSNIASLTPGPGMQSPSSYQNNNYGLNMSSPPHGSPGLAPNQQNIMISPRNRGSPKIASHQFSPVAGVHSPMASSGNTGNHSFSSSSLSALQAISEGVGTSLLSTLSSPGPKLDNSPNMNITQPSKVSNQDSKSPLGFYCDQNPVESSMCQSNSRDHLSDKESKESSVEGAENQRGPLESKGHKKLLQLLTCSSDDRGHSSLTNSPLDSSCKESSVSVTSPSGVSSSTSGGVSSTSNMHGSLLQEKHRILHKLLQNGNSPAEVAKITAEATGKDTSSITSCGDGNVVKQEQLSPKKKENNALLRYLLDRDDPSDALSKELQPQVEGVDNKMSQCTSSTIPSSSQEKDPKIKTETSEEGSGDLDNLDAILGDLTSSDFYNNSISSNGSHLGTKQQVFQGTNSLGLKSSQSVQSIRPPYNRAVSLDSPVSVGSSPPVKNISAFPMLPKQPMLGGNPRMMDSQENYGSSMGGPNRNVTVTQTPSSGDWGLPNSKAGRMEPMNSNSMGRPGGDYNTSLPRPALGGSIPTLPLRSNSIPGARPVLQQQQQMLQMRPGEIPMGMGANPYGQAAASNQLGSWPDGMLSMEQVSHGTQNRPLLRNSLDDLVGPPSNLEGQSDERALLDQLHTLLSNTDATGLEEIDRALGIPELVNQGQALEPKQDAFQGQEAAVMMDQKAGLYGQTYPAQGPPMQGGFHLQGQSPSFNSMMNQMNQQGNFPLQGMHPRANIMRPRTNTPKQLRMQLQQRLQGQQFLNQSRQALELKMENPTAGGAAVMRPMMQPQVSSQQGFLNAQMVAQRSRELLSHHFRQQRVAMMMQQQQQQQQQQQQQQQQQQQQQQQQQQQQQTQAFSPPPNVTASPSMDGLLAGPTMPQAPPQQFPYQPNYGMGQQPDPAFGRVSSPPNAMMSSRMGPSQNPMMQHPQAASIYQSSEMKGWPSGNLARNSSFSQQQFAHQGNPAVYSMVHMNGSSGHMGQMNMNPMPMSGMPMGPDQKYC
Hits are given with their value; 0 = inactive; - = no result given. Sampled rows, rich in hits. Any-hit rate of the full collection: about 0.9%. Unless noted, no stated cut-off is given here; in the data, active means activation above about 22%; inactive means the rest.

SMILES	TR-FRET SRC-2 ct	PPARg SRC-1 ag	PPARg SRC3 recr	PPARg SRC-2 ag	SRC1 TRFRET art	SRC3 TRFRET art	PPARg SRC2 ag	PPARg SRC1 ag	PPARg SRC3 ag
COCCCn1c(=S)[nH]c2sc3c(c2c1=O)CCCS3	2732	43	36	44	3194	2497	57	40	38
CCOC(=O)c1sc(-c2ccc(OC)cc2)cc1NC(C)=O	0	0	0	22.5	2390	2089	43.0	29.7	31.5
CC(=O)c1c(C)[nH]c(C(=O)CSc2nnc(-c3ccco3)o2)c1C	0	0	0	0	0	0	-	-	-
Cc1ccc2nc(N3CCN(S(=O)(=O)c4ccc5c(c4)OCCO5)CC3)c(C#N)cc2c1	3423	31.1	44.9	21.8	-	-	0	0	0
Cc1ccc(-c2cc(C(=O)N(C)Cc3cnn(C)c3C)c3cc(Br)ccc3n2)cc1	0	0	0	0	0	0	-	-	-
COc1ccc(-c2cc(-c3ccccc3)nc3ncnn23)cc1	0	0	0	0	0	0	-	-	-
COc1cccc(C2C3=C(Nc4[nH]n(-c5ccccc5)c(=O)c42)c2ccccc2C3=O)c1 (stereo unspecified)	0	21.8	33.4	0	0	0	54.5	54.4	56.0
[2H]c1c([2H])c([2H])c(C(=O)c2sc(N3CCCCCC3)nc2-c2ccccc2)c([2H])c1[2H]	0	0	28.2	0	-	-	0	0	0
Cc1ccc(-n2ncc(Br)c(Br)c2=O)cc1	0	0	0	0	0	0	-	-	-
O=C(CNS(=O)(=O)c1ccc2ccccc2c1)OCC(=O)c1ccc(Br)s1	2540	33.3	68.7	60.9	-	-	55.1	35.1	38.0
COCCCNc1nnc(Cc2ccccc2)c2ccccc12	0	0	0	0	0	0	-	-	-
Cc1ccc(OCCn2cc(/C=C3\C(=O)NN(c4ccccc4)C3=O)c3ccccc32)cc1	0	0	0	0	0	0	-	-	-
CN(CCCNC(=O)CSc1cc(=O)n(C)c2cc(Cl)ccc12)Cc1ccccc1	2902	63.6	32.9	0	3308	2993	39.3	26.8	26.7
CC(Nc1ccc(Br)cn1)c1cc(Cl)ccc1O (stereo unspecified)	0	77.9	51.8	36.6	-	-	32.9	50.8	41.1
COc1cc(/C=C(\C#N)C(=O)Nc2cccc3ncccc23)cc(OC)c1OC	0	0	24.2	0	0	0	0	0	0
O=C(c1ccccc1)c1sc(N2CCCCCC2)nc1-c1ccccc1	0	19.2	0	0	-	-	0	0	0
Cc1cccc(Nc2nc(-c3ccccc3)c(C(=O)Nc3cccnc3)s2)c1	2484	29.4	26.6	38.1	3448	3117	56.6	44.4	38.2
Clc1ccc(-c2ccnc(-n3cccc3)n2)s1	0	0	0	0	0	0	-	-	-
COc1ccc(S(=O)(=O)Nc2ccc3c(c2)OCO3)cc1C	0	0	0	24	-	-	0	0	0
C=CCc1cc2c(oc(=O)c3ccccc32)c(C)c1O	2206	27.9	0	26.0	2491	2419	0	0	0
CN(C)c1ccc(/C=C/c2ccc3c4ccccc4ccc3[n+]2-c2ccccc2)cc1	2446	47	28	49	0	2137	30	20	0
O=c1c(Br)c(Br)cnn1-c1ccccc1	2405	37.8	31.6	33.7	2662	2406	28.7	0	0
O=C(NCC(O)c1ccc([N+](=O)[O-])cc1)c1cccc(S(=O)(=O)N2CCCC2)c1 (stereo unspecified)	0	0	0	0	0	0	-	-	-
N#Cc1c(-c2ccco2)nc(SCc2ccc(F)cc2)[nH]c1=O	2187	20	39	45	-	-	24	0	0
COc1ccc(C(=O)C2CCCN(C(=O)CCc3scnc3C)C2)c(C)c1 (stereo unspecified)	0	0	0	0	0	0	-	-	-
Cc1ccc(S(=O)(=O)N2CCCCC2)cc1NC(=O)CSc1ncnc2ccccc12	0	0	0	0	0	0	-	-	-

High-throughput results: PubChem BioAssay, The Scripps Research Institute Molecular Screening Center
